# Measured values from PMC5540273 (PLoS ONE, 2017).
# Several values for one entry are separate records, joined by “and”; a condition that tells them apart may be missing. Equal values may be shown once. Read-outs that look alike come from different tables or passages of the source.
# Columns and labels:
# [1] = system: HPK1; details: concentration: 1 μM, replicates: in singlicate, n = 1
# [2] = system: HUNK; details: concentration: 1 μM, replicates: in singlicate; n = 1
# [3] = system: ICK; details: concentration: 1 μM, replicates: in singlicate, n = 1
# [4] = system: IGF1R; details: concentration: 1 μM, replicates: in singlicate, n = 1
# [5] = system: T1, IKK-alpha; details: concentration: 1 μM, replicates: in singlicate, n = 1
# T1 construct: gene CHUK
# [6] = system: T2, IKK-beta; details: concentration: 1 μM, replicates: in singlicate, n = 1
# T2 construct: gene IKBKB
# [7] = system: T3, IKK-epsilon; details: concentration: 1 μM, replicates: in singlicate, n = 1
# T3 construct: gene IKBKE
# [8] = system: INSRR; details: concentration: 1 μM, replicates: in singlicate; n = 1
# [9] = system: INSR; details: concentration: 1 μM, replicates: in singlicate, n = 1
# [10] = system: IRAK1; details: concentration: 1 μM, replicates: in singlicate, n = 1
# [11] = system: IRAK3; details: concentration: 1 μM, replicates: in singlicate, n = 1
# [12] = system: IRAK4; details: concentration: 1 μM, replicates: in singlicate, n = 1
# [13] = system: ITK; details: concentration: 1 μM, replicates: in singlicate, n = 1
# [14] = system: JAK1(JH1domain-catalytic); details: concentration: 1 μM, replicates: in singlicate, n = 1
# [15] = system: JAK1(JH2domain-pseudokinase); details: concentration: 1 μM, replicates: in singlicate, n = 1
# [16] = system: JAK2(JH1domain-catalytic); details: concentration: 1 μM, replicates: in singlicate, n = 1
# [17] = system: JAK3(JH1domain-catalytic); details: concentration: 1 μM, replicates: in singlicate, n = 1
# [18] = system: T4, JNK1; details: concentration: 1 μM, replicates: in singlicate, n = 1
# T4 construct: gene MAPK8
# [19] = system: T5, JNK2; details: concentration: 1 μM, replicates: in singlicate, n = 1
# T5 construct: gene MAPK9
# [20] = system: T6, JNK3; details: concentration: 1 μM, replicates: in singlicate, n = 1
# T6 construct: gene MAPK10
# 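Further: KINOMEscan kinase panel screen.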
smiles,measurement,setting,value
COCCNC(=O)c1ccc(-c2cc(C(=O)NC3CC3)cc(F)c2C)cc1 [GW868318],%Inh,[1],4%
same,%Inh,[2],7%
same,%Inh,[3],40%
same,%Inh,[4],3%
same,%Inh,[5],36%
same,%Inh,[6],29%
same,%Inh,[7],4%
same,%Inh,[8],19%
same,%Inh,[9],10%
same,%Inh,[10],37%
same,%Inh,[11],23%
same,%Inh,[12],13%
same,%Inh,[13],8%
same,%Inh,[14],0%
same,%Inh,[15],16%
same,%Inh,[16],44%
same,%Inh,[17],0%
same,%Inh,[18],38%
same,%Inh,[19],49%
same,%Inh,[20],19%
NS(=O)(=O)c1cccc(-c2ccc3nccc(-c4cccc(S(N)(=O)=O)c4)c3c2)c1 [GW867253],%Inh,[1],0%
same,%Inh,[2],17%
same,%Inh,[3],0%
same,%Inh,[4],0%
same,%Inh,[5],0%
same,%Inh,[6],0%
same,%Inh,[7],0%
same,%Inh,[8],6%
same,%Inh,[9],0%
same,%Inh,[10],12%
same,%Inh,[11],0%
same,%Inh,[12],0%
same,%Inh,[13],0%
same,%Inh,[14],0%
same,%Inh,[15],38%
same,%Inh,[16],8%
same,%Inh,[17],0%
same,%Inh,[18],30%
same,%Inh,[19],5%
same,%Inh,[20],0%
N#Cc1ccc(-c2cc(-c3c[nH]nc3-c3ccccn3)ccn2)cc1 [GW693028],%Inh,[1],38%
same,%Inh,[2],0%
same,%Inh,[3],11%
same,%Inh,[4],22%
same,%Inh,[5],25%
same,%Inh,[6],19%
same,%Inh,[7],0%
same,%Inh,[8],0%
same,%Inh,[9],1%
same,%Inh,[10],39%
same,%Inh,[11],0%
same,%Inh,[12],22%
same,%Inh,[13],9%
same,%Inh,[14],22%
same,%Inh,[15],0%
same,%Inh,[16],9%
same,%Inh,[17],0%
same,%Inh,[18],34%
same,%Inh,[19],59%
same,%Inh,[20],69%
COc1cc2c(cc1OCCN1CCN(C)CC1)ncc1c3ccc(C#N)cc3[nH]c21,%Inh,[1],11%
same,%Inh,[2],0%
same,%Inh,[3],10%
same,%Inh,[4],0%
same,%Inh,[5],44%
same,%Inh,[6],29%
same,%Inh,[7],70%
same,%Inh,[8],0%
same,%Inh,[9],0%
same,%Inh,[10],97.2%
same,%Inh,[11],84%
same,%Inh,[12],100%
same,%Inh,[13],38%
same,%Inh,[14],0%
same,%Inh,[15],60%
same,%Inh,[16],52%
same,%Inh,[17],93.4%
same,%Inh,[18],19%
same,%Inh,[19],0%
same,%Inh,[20],0%
COc1cc2c(cc1OC[C@@H](O)CO)ncc1c3ccc(C#N)cc3[nH]c21,%Inh,[1],0%
same,%Inh,[2],0%
same,%Inh,[3],0%
same,%Inh,[4],0%
same,%Inh,[5],51%
same,%Inh,[6],35%
same,%Inh,[7],40%
same,%Inh,[8],0%
same,%Inh,[9],0%
same,%Inh,[10],97.2%
same,%Inh,[11],67%
same,%Inh,[12],99.9%
same,%Inh,[13],13%
same,%Inh,[14],0%
same,%Inh,[15],11%
same,%Inh,[16],3%
same,%Inh,[17],59%
same,%Inh,[18],15%
same,%Inh,[19],0%
same,%Inh,[20],0%
O=c1cc(N2CCOCC2)nc2n(Cc3cccc4ccccc34)ccn12 [GSK2333389],%Inh,[1],5%
same,%Inh,[2],0%
same,%Inh,[3],0%
same,%Inh,[4],4%
same,%Inh,[5],29%
same,%Inh,[6],17%
same,%Inh,[7],0%
same,%Inh,[8],0%
same,%Inh,[9],0%
same,%Inh,[10],13%
same,%Inh,[11],0%
same,%Inh,[12],20%
same,%Inh,[13],21%
same,%Inh,[14],7%
same,%Inh,[15],0%
same,%Inh,[16],17%
same,%Inh,[17],0%
same,%Inh,[18],21%
same,%Inh,[19],0%
same,%Inh,[20],0%
CCc1ccnc(/C=C/c2n[nH]c3cc(Sc4ccccc4C(=O)NC)ccc23)c1,%Inh,[1],30%
same,%Inh,[2],0%
same,%Inh,[3],0%
same,%Inh,[4],0%
same,%Inh,[5],8%
same,%Inh,[6],4%
same,%Inh,[7],14%
same,%Inh,[8],0%
same,%Inh,[9],0%
same,%Inh,[10],8%
same,%Inh,[11],32%
same,%Inh,[12],5%
same,%Inh,[13],1%
same,%Inh,[14],0%
same,%Inh,[15],0%
same,%Inh,[16],0%
same,%Inh,[17],0%
same,%Inh,[18],0%
same,%Inh,[19],3%
same,%Inh,[20],0%
Cc1cccc(-c2nc(Nc3ccc4ncsc4c3)c3ccccc3n2)n1 [GW867588],%Inh,[1],0%
same,%Inh,[2],45%
same,%Inh,[3],17%
same,%Inh,[4],0%
same,%Inh,[5],15%
same,%Inh,[6],0%
same,%Inh,[7],4%
same,%Inh,[8],0%
same,%Inh,[9],0%
same,%Inh,[10],40%
same,%Inh,[11],0%
same,%Inh,[12],0%
same,%Inh,[13],30%
same,%Inh,[14],0%
same,%Inh,[15],62%
same,%Inh,[16],0%
same,%Inh,[17],0%
same,%Inh,[18],2%
same,%Inh,[19],8%
same,%Inh,[20],0%
NS(=O)(=O)CCc1cccc(Nc2nccc(-c3c(-c4cccc(NC(=O)c5c(F)cccc5F)c4)nn4ccccc34)n2)c1 [GSK336735],%Inh,[1],56%
same,%Inh,[2],0%
same,%Inh,[3],0%
same,%Inh,[4],73%
same,%Inh,[5],0%
same,%Inh,[6],0%
same,%Inh,[7],33%
same,%Inh,[8],62%
same,%Inh,[9],39%
same,%Inh,[10],0%
same,%Inh,[11],16%
same,%Inh,[12],9%
same,%Inh,[13],20%
same,%Inh,[14],18%
same,%Inh,[15],0%
same,%Inh,[16],0%
same,%Inh,[17],77%
same,%Inh,[18],36%
same,%Inh,[19],55%
same,%Inh,[20],16%
NCCNS(=O)(=O)c1ccc(-c2ccnc3[nH]ccc23)cc1 [GSK977617],%Inh,[1]; 1 µM,59% and 44%
same,%Inh,[2],0%
same,%Inh,[3]; 1 µM,19% and 2%
same,%Inh,[4]; 1 µM,8% and 16%
same,%Inh,[5]; 1 µM,97.7% and 94.3%
same,%Inh,[6]; 1 µM,99.4%
same,%Inh,[7]; 1 µM,29% and 32%
same,%Inh,[8],2%
same,%Inh,[9]; 1 µM,18% and 4%
same,%Inh,[10]; 1 µM,81% and 65%
same,%Inh,[11]; 1 µM,60% and 39%
same,%Inh,[12]; 1 µM,22% and 8%
same,%Inh,[13]; 1 µM,66% and 44%
same,%Inh,[14]; 1 µM,38% and 26%
same,%Inh,[15]; 1 µM,32% and 25%
same,%Inh,[16]; 1 µM,95.6% and 90.8%
same,%Inh,[17]; 1 µM,83% and 84%
same,%Inh,[18]; 1 µM,42% and 18%
same,%Inh,[19]; 1 µM,30% and 9%
same,%Inh,[20]; 1 µM,27% and 15%
